These results are taken from PubChem BioAssay (NCI).

This is part of a sample that, as a whole, favours compounds with a hit. Of some 83,000 tested, about 20% had one in any assay.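 Results are percent growth after 48 hours of single-concentration exposure. 100 means growth as in untreated cells, lower positive values show inhibition; negative values down to -100 show cell death.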 A number with no mark means an inactive call. Active and inactive are the calls of the source. How the source made its calls: active means growth percent below 10; inactive means the rest.

The subject of the assay is MDA-MB-468 breast. As to the kind of experiment: NCI-60 one-dose screen, 48 h (100 = growth as untreated, 0 = no growth, -100 = all killed). Particulars: 10 µM unless noted.
Consider `O=C(CN1CCN(c2cc(=O)n(-c3ccccc3)c3ccccc23)CC1)Nc1nc(-c2ccc(Cl)cc2)cs1`, for which the growth is 9.61% (active). As to `CS(=O)(=O)Nc1cccc(-c2ccc3ncnc(Nc4ccc(F)c(Cl)c4)c3c2)c1`, the growth is -26% (active).

In the case of `Cc1cccc([N+](=O)[O-])c1Cl`, the growth was 92.4%. In the case of `N=C(N)c1ccc(-c2ccc(-c3cc(Cl)cc(Cl)c3)s2)cc1`, the growth is -77.6% (active). Consider `COc1ccc(NC(=O)CSc2nc(-c3ccc(OC)c(OC)c3)cc(-c3cc(OC)c(OC)c(OC)c3)n2)cc1`, for which the growth was 110%. `CCCCC/C(C)=N\NC(N)=S`: the growth is -6.78% (active).

As for `O=C1/C(=C/c2ccc(Oc3ccccc3)cc2)N=C(c2ccccc2)N1CCc1cccs1`, the growth is 108%.

In the case of `Cc1cc(OI)c(C(C)C)cc1-c1cc(C(C)C)c(OI)cc1C`, the growth is 108%. With `CCCCCCCCCCCC1N=C(N)N=C(N)N1c1cccc(Br)c1` (centres undefined), the growth was -92.7% (active). `CCCCCCCC/C=C\CCCCCCCCOc1cccc(CC(=O)NCC[N+]2(C)CCCCC2)c1`: the growth is 52.6%. For the compound `OCCOCC(F)(F)F`, the growth was 106%. For the compound `Cc1n(Cc2ccc3ccccc3c2)c(Cl)c(Cl)[n+]1Cc1ccc2ccccc2c1`, the growth was -19.5% (active).

With `COc1ccc(N(C)c2nc(N)nc3sc4c(c23)CCCC4)cc1`, the growth is 19.4%.

In the case of `CCn1cnc2c1c(=O)[nH]c(=O)n2CC1CCC(CNS(=O)(=O)c2ccc(OC3CCOCC3)c(F)c2)CC1` (centres undefined), the growth is 30.5%. For `O=C(O)Cc1ccc(Cl)cc1`, the growth was 106%. To `CO[C@H]1/C=C/O[C@@]2(C)Oc3c(C)c(O)c4c(O)c(c5c(nc6cc(C)ccn65)c4c3C2=O)NC(=O)/C(C)=C\C=C\[C@H](C)[C@H](O)[C@@H](C)C(O)[C@@H](C)[C@H](OC(C)=O)[C@@H]1C` (some centres undefined) belongs 105%.

As to `C#C[C@]1(O)CC[C@H]2[C@@H]3CC=C4c5sc(-c6ccc(OC)cc6)nc5CC[C@]4(C)[C@H]3CC[C@@]21C`, the growth is 71.6%. The value for `CN(C)CCNC(=O)n1cc(-c2ccncc2)c(-c2cc(O)cc(Cl)c2)n1` was 84.1%. The value for `O=C(CCCCCCN1CC(=O)N2[C@@H](c3cccc(Cl)c3)c3[nH]c4ccccc4c3C[C@H]2C1=O)NO` was 47.2%; that for `COc1ccc(/C=C2\Oc3cc(OCCCN4CCCCC4)ccc3C2=O)cc1OC` was 76.4%; that for `COc1ccc(-c2nc3ccc(-c4nnc(SCC(=O)Nc5ccc(C(=O)/C=C/c6ccccc6)cc5)o4)cc3[nH]2)cc1OC` was 104%. For `Cc1ccc(-c2noc(C)n2)cc1`, the growth was 101%.

As to `C=CN(C(=O)N1CCN(c2cc3c(cc2F)c(=O)c(C(=O)O)cn3C2CC2)CC1)c1nc(-c2ccc(Cl)cc2)cs1`, the growth was 76.3%. For the compound `Nc1ccccc1NC(=O)c1ccc(CN2CCC/C(=C\c3cccc(Cl)c3)C2=O)cc1`, the growth is -10.1% (active). The value for `COc1cc(OC)cc(C2CC(=O)Nc3c2c(C)nn3-c2nc3ccccc3[nH]2)c1` (centres undefined) was 46.6%; that for `NC(=N\N=C\c1ccccc1O)/C(N)=N/N=C/c1ccccc1O` was 74%; that for `CS(=O)(=O)Nc1cccc(-c2ccc3ncnc(Nc4cncc(Cl)c4)c3c2)c1` was -39.5% (active). Regarding `COc1cc2oc(-c3cccc(NC(=O)c4ccccc4)c3)cc(=O)c2c(OC)c1OC`, the growth was 84.2%. The value for `C[C@@H]1C[C@H]2C(=O)OCC(NC(=O)[C@H](Cc3cc(F)cc(F)c3)NC(=O)Nc3ccc(Cl)cc3F)C(=O)N3CCC[C@H]3C(=O)N3CCCC[C@H]3C(=O)N[C@@H](C)C(=O)N2C1` (some centres undefined) was -6.95% (active); that for `Cc1ccc2[nH]c(=O)c3c(c2c1)Oc1ncn2nc(-c4ccco4)nc2c1C3c1ccc(Cl)cc1` (centres undefined) was 96.4%; that for `Cc1[nH]nc2ccc(-c3nc4cnc(N5CCN(C)CC5)cn4c3Nc3ccc(F)cc3Br)cc12` was 56.2%.

Regarding `N#CCCCCCCCCCCC#N`, the growth was 112%. The value for `CCOc1ccccc1NC(=O)CCC(=O)OC` was 99.7%.

Regarding `Cc1ccc(CNc2ccc3nc(CCC4CCCCC4)[nH]c3c2)cc1`, the growth was -13.2% (active). As to `O=C(O)CCC(=O)c1ccc(C2CCCCCC2)cc1`, the growth is 105%. The value for `COC(=O)C1=Nc2ccc(F)cc2/C1=C/c1sc(=S)[nH]c1O` was 13.4%.

With `Cn1ncc2cc3c(Nc4ccc(Cl)cc4)cccc3nc21`, the growth is 79%. Regarding `CSc1nc2c(c(=O)[nH]1)N=C1c3ccccc3C(=O)C1C(c1ccccc1)N2` (centres undefined), the growth is 15.4%.

As to `CC1(C)CC[C@]2(C(=O)Nc3ccccn3)CC[C@]3(C)C(=CC[C@@H]4[C@@]5(C)C/C(=C/c6cccnc6)C(=O)C(C)(C)[C@@H]5CC[C@]43C)[C@H]2C1`, the growth was 17.2%.
